Test results published in paper PMC7862700, “An all-to-all approach to the identification of sequence-specific readers for epigenetic DNA modifications on cytosine”.

Columns and labels:
Assay in all cases: DAPPL (digital affinity profiling via proximity ligation, sequencing); 10 mM Tris-HCl pH 7.5, 50 mM NaCl, 1 mM DTT, 4% glycerol, room temperature, 30 min; GST-TFs on glutathione beads, 16-mer random dsDNA library, 0.1% formaldehyde crosslink after washing; high values mean tight binding
Details in all cases: protein: recombinant; tags: N-terminal GST; dsDNA, one strand shown
[1] = target: T1, FEV (Homo sapiens, UniProt Q99581 1-238)
T1 sequence: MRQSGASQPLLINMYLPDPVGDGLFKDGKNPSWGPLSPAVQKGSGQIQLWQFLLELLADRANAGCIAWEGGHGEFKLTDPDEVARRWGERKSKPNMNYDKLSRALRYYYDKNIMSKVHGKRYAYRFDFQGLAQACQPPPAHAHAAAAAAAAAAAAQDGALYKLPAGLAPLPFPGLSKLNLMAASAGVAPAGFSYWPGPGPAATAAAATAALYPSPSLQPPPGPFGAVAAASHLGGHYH
How it was run: (§1)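 GST fusions of human transcription factors were expressed in yeast and captured with glutathione beads. Once given DNA barcodes and pooled alongside a tag-only sample, they were incubated for 30 min at room temperature with 200 nmole of a random double-stranded 16-mer DNA library in Tris/NaCl/DTT/glycerol buffer, then washed, crosslinked (0.1% formaldehyde), proximity-ligated, PCR-amplified and sequenced on an Illumina NextSeq500. The binding signal of each hexamer is its read frequency for a factor divided by its frequency for the tag-only sample.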

[2] = target: ETV5 (Homo sapiens, UniProt P41161 1-510)
How it was run: as §1

[3] = target: T2, SPIC (Homo sapiens, UniProt Q8N5J4 1-248)
T2 sequence: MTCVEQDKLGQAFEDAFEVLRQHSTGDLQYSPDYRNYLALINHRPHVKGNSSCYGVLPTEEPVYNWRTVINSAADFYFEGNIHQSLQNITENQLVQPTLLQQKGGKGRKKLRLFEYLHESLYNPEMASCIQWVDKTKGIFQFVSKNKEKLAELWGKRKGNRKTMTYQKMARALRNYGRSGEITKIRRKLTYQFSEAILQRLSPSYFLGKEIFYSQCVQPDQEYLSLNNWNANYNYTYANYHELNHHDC
How it was run: as §1

[4] = target: ELF4 (Homo sapiens, UniProt Q99607 1-663)
How it was run: as §1

[5] = target: T3, ELK4 (Homo sapiens, UniProt P28324-2 1-405)
T3 sequence: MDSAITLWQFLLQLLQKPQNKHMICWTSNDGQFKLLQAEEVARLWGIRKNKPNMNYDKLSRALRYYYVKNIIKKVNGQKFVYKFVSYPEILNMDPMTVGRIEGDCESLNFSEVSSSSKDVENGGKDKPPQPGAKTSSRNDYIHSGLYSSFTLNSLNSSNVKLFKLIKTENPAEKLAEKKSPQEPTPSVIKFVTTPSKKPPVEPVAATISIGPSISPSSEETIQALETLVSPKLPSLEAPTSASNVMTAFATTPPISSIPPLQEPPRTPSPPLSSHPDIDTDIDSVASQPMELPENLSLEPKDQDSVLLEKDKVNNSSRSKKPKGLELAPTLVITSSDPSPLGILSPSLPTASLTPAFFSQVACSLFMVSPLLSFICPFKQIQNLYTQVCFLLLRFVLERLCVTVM
How it was run: as §1

[6] = target: T4, ETV2 (Homo sapiens, UniProt O00321 1-342)
T4 sequence: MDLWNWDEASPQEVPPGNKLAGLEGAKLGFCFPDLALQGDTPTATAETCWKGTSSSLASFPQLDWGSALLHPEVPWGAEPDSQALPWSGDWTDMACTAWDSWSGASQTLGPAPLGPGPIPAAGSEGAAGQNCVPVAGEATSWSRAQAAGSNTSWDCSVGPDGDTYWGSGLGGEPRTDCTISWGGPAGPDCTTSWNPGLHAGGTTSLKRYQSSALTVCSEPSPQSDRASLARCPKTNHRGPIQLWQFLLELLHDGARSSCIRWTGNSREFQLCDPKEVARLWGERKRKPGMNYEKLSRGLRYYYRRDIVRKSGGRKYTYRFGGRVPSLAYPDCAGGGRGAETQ
How it was run: as §1

[7] = target: T5, ELF3 (Homo sapiens, UniProt P78545 1-371)
T5 sequence: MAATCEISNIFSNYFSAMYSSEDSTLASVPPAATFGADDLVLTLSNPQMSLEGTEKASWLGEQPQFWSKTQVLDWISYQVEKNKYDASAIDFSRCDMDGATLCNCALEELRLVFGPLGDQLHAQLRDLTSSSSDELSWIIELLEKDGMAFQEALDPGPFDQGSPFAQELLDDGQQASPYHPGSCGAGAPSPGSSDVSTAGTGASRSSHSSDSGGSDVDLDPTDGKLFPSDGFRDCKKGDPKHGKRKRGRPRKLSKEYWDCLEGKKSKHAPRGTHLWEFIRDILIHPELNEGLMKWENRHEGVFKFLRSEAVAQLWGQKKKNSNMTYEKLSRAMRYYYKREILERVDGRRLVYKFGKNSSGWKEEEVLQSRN
How it was run: as §1

[8] = target: ETV1 (Homo sapiens, UniProt P50549 1-477)
How it was run: as §1

[9] = target: T6, ERF (Homo sapiens, UniProt P50548 1-548)
T6 sequence: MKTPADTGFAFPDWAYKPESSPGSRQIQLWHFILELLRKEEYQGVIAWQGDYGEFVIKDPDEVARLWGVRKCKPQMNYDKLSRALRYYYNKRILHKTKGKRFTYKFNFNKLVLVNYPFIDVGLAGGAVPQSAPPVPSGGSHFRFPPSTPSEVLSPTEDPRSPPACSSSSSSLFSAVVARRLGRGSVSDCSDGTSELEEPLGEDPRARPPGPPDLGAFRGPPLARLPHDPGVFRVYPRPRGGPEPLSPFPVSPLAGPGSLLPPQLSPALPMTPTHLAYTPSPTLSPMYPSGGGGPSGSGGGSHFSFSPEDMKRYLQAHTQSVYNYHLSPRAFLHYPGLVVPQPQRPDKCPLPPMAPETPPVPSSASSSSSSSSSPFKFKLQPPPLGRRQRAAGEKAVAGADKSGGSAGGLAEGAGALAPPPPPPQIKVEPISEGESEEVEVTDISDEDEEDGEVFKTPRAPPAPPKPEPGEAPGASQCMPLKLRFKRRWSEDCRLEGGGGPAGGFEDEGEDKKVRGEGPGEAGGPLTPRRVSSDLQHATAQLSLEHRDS
How it was run: as §1

[10] = target: T7, ETV3L (Homo sapiens, UniProt Q6ZN32 1-361)
T7 sequence: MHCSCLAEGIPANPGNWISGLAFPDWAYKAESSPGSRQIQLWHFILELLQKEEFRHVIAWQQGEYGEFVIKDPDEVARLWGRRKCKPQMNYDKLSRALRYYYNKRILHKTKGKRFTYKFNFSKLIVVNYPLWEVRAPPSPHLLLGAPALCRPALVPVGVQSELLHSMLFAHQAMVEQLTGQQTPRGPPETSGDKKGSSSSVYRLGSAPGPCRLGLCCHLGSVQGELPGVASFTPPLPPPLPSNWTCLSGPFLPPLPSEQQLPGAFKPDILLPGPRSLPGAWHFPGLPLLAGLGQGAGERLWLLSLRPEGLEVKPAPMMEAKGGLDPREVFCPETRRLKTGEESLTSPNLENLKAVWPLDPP
How it was run: as §1

[11] = target: T8, ETS2 (Homo sapiens, UniProt P15036 1-469)
T8 sequence: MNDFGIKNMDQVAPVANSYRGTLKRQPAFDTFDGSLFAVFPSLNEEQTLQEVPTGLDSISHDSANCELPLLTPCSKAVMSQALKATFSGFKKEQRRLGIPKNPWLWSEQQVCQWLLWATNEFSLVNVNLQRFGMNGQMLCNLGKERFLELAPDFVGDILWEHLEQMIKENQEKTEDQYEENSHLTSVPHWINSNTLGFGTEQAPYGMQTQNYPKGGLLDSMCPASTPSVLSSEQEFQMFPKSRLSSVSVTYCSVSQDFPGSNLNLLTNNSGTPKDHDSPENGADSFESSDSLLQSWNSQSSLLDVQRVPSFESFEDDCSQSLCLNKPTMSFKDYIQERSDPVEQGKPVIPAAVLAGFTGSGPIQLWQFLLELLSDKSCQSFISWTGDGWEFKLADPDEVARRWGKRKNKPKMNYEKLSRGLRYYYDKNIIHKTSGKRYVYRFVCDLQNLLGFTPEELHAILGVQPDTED
How it was run: as §1

[12] = target: T9, SPDEF (Homo sapiens, UniProt O95238 1-335)
T9 sequence: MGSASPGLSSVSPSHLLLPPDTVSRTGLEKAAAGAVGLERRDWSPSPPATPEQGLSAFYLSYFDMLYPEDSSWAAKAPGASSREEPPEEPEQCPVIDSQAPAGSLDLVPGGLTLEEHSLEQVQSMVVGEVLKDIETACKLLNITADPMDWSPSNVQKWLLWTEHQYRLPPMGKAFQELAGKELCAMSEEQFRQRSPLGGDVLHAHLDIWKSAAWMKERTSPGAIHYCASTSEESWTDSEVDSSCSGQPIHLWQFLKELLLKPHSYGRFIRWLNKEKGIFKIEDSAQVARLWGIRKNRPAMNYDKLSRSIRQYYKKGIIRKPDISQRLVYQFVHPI
How it was run: as §1

[13] = target: T10, ETV7 (Homo sapiens, UniProt Q9Y603 1-341)
T10 sequence: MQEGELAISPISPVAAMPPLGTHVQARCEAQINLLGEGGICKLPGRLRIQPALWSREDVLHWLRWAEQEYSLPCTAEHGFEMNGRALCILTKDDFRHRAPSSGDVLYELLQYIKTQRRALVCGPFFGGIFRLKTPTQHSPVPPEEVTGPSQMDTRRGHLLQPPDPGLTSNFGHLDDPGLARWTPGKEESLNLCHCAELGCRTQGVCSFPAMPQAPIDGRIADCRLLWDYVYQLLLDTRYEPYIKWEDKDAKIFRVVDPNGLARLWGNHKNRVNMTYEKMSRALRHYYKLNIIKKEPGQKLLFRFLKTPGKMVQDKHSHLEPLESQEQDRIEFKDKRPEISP
How it was run: as §1

[14] = target: T11, ELF5 (Homo sapiens, UniProt Q9UKW6-2 1-255)
T11 sequence: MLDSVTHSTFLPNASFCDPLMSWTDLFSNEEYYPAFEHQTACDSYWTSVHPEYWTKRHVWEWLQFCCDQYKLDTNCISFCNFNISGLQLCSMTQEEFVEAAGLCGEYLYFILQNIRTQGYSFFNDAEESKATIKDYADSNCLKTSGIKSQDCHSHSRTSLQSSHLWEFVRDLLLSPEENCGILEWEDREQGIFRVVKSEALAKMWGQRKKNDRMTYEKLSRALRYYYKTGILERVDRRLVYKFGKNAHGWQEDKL
How it was run: as §1

[15] = target: T12, ETV3 (Homo sapiens, UniProt P41162-2 1-143)
T12 sequence: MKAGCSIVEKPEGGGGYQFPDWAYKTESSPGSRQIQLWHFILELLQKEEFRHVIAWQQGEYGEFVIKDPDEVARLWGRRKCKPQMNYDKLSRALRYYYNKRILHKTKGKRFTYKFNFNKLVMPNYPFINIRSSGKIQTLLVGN
How it was run: as §1

[16] = target: ETV6 (Homo sapiens, UniProt P41212 1-452)
How it was run: as §1

Chain of ETV6 (P41212 whole entry): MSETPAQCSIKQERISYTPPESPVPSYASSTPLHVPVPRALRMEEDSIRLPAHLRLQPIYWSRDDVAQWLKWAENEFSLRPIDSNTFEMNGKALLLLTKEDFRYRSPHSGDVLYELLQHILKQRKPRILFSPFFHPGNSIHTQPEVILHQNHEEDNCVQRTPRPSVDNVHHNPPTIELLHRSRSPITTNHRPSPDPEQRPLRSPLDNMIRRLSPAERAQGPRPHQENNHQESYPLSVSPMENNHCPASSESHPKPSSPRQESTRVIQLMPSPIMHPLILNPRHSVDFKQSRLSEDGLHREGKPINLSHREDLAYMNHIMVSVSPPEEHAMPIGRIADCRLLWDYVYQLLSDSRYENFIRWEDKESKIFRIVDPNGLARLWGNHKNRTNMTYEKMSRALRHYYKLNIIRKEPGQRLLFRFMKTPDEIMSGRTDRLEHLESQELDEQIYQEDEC
Chain of ETV5 (P41161 whole entry): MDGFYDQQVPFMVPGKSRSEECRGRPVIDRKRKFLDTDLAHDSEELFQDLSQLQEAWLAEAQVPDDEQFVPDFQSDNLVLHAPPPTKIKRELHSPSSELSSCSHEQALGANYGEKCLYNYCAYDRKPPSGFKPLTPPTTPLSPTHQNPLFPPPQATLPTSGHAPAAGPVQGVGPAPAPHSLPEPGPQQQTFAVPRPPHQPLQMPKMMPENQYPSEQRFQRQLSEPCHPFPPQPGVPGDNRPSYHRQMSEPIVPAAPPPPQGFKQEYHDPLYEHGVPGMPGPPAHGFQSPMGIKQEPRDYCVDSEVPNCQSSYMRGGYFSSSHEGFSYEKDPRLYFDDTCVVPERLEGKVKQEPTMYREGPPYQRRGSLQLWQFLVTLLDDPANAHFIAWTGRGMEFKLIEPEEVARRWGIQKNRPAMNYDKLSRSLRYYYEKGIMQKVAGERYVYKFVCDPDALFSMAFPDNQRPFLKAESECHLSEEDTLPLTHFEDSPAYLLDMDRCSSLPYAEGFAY
Chain of ELF4 (Q99607 whole entry): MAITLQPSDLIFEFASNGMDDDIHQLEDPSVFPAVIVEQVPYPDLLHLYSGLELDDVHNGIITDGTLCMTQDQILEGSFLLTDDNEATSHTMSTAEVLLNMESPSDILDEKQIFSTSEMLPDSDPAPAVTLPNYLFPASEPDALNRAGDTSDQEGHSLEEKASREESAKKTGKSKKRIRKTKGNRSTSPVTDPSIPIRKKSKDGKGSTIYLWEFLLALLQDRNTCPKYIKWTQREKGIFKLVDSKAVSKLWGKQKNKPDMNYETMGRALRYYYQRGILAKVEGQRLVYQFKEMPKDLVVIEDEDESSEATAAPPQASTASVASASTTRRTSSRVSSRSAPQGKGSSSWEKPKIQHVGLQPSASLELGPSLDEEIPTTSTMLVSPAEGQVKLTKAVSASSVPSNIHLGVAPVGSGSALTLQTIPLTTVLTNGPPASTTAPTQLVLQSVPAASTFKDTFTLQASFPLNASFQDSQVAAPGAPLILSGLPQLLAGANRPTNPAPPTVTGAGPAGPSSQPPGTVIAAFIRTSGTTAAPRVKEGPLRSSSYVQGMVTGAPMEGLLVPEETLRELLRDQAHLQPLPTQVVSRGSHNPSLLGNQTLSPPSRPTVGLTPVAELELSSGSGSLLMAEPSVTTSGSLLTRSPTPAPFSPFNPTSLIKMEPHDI
Chain of ETV1 (P50549 whole entry): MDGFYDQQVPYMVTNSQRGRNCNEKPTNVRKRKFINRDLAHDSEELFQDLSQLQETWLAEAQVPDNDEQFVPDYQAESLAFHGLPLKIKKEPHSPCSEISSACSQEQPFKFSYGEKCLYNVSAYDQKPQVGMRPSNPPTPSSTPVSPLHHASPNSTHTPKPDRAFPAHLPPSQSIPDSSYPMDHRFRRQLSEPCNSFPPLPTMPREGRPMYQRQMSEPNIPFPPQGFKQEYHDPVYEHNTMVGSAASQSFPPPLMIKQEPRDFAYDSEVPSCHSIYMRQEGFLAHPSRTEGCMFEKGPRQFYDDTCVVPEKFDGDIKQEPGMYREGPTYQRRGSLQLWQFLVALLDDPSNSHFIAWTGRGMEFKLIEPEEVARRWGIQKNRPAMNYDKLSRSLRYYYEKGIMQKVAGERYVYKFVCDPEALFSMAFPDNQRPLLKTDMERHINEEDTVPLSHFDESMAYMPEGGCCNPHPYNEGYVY

For TGTCCA, the binding signal [1] was 1.11 fold enrichment (6-mer frequency, TF over GST control), the binding signal [2] was 1.15 fold enrichment (6-mer frequency, TF over GST control) and the binding signal [3] was 1.17 fold enrichment (6-mer frequency, TF over GST control). The binding signal [4] was 1.16 fold enrichment (6-mer frequency, TF over GST control), the binding signal [5] was 1.11 fold enrichment (6-mer frequency, TF over GST control) and the binding signal [6] was 1.3 fold enrichment (6-mer frequency, TF over GST control). The binding signal [7] was 1.06 fold enrichment (6-mer frequency, TF over GST control), the binding signal [8] was 1.04 fold enrichment (6-mer frequency, TF over GST control) and the binding signal [9] was 1.09 fold enrichment (6-mer frequency, TF over GST control). For the same sequence, the binding signal [10] was 1.2 fold enrichment (6-mer frequency, TF over GST control), the binding signal [11] was 1.14 fold enrichment (6-mer frequency, TF over GST control) and the binding signal [12] was 1.13 fold enrichment (6-mer frequency, TF over GST control). The binding signal [13] was 1.18 fold enrichment (6-mer frequency, TF over GST control), the binding signal [14] was 1.05 fold enrichment (6-mer frequency, TF over GST control) and the binding signal [15] was 1.13 fold enrichment (6-mer frequency, TF over GST control). For the same sequence, the binding signal [16] was 1.12 fold enrichment (6-mer frequency, TF over GST control).

For CCCACC, the binding signal [1] was 1.17 fold enrichment (6-mer frequency, TF over GST control), the binding signal [2] was 1.16 fold enrichment (6-mer frequency, TF over GST control) and the binding signal [3] was 1.21 fold enrichment (6-mer frequency, TF over GST control). The binding signal [4] was 1.19 fold enrichment (6-mer frequency, TF over GST control), the binding signal [5] was 1.26 fold enrichment (6-mer frequency, TF over GST control) and the binding signal [6] was 1.15 fold enrichment (6-mer frequency, TF over GST control). The binding signal [7] was 1.41 fold enrichment (6-mer frequency, TF over GST control), the binding signal [8] was 1.14 fold enrichment (6-mer frequency, TF over GST control) and the binding signal [9] was 1.16 fold enrichment (6-mer frequency, TF over GST control). The binding signal [10] was 1.05 fold enrichment (6-mer frequency, TF over GST control), the binding signal [11] was 1.02 fold enrichment (6-mer frequency, TF over GST control) and the binding signal [12] was 1.12 fold enrichment (6-mer frequency, TF over GST control). The binding signal [13] was 1.08 fold enrichment (6-mer frequency, TF over GST control), the binding signal [14] was 1.15 fold enrichment (6-mer frequency, TF over GST control) and the binding signal [15] was 1.06 fold enrichment (6-mer frequency, TF over GST control). The binding signal [16] was 1.12 fold enrichment (6-mer frequency, TF over GST control).
